Data from PubChem BioAssay (NCI).
The panel holds about 79,000 compounds, 15% with a hit somewhere; the sample as a whole holds those more often. A number with no mark means an inactive call. Calls of active or inactive are those of the source. No stated cut-off is given here; in the data, active means growth inhibition above about 70%; inactive means the rest.

Assay: NCI Yeast Anticancer Drug Screen. Data for the mlh1 strain (AID 171);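 further: 0% = growth of vehicle-treated control cultures of the same strain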
Conditions: S. cerevisiae mlh1 strain growth inhibition, hits give high values
Procedure: Growth inhibition of yeast strains with defined genetic alterations is measured as a screen for potential anti-cancer activity. Selected strains with alterations in DNA damage repair or cell cycle control were exposed to compounds and growth inhibition was measured relative to vehicle treated controls. The strain used in this assay is mlh1

Row | SMILES | growth inhibition (at 1.2 µM) | growth inhibition (at 3.7 µM) | growth inhibition (at 11.0 µM) | growth inhibition (at 33.0 µM) | growth inhibition (at 100.0 µM)
1 | CN(C)N1C(=O)SCC(c2ccccc2)(c2ccccc2)C1=O | -1% | 1% | 1% | 12% | -10%
2 | Cc1cnccc1N=Nc1ccc(N(C)C)cc1 | -1% | 1% | 0% | 24% | 31%
3 | O=C(CCCN1CCC2(CC1)OC(=O)N(c1ccccc1)C2=O)c1ccccc1 | 35% | 66% | 71% (active) | 70% (active) | 73% (active)
4 | S=C1NC2=C(CSC/C2=C\c2ccc(Cl)cc2)C(c2ccc(Cl)cc2)N1 (stereo not given) | 3% | 26% | 46% | 72% (active) | 75% (active)
5 | Nc1cccc2cc(Cl)cnc12 | -40% | -41% | -40% | -33% | 49%
6 | S=c1[nH]nc(Cc2ccccc2)c(=S)[nH]1 | 14% | 34% | 77% (active) | 96% (active) | 96% (active)
7 | COc1cc(NCCCCCNC(C)C)c2ncccc2c1Cl | -1% | -1% | 1% | 7% | 15%
8 | Cc1ccc(SSc2ccc(C)cc2[N+](=O)[O-])c([N+](=O)[O-])c1 | -14% | -8% | -1% | 66% | 87% (active)
